Our source for the inhibition values is PubChem BioAssay AID434962 (The Scripps Research Institute Molecular Screening Center, 2010).

Among all 320,000 compounds or so, about 1,300 (0.41%) were called active. This excerpt belongs to a sample that is enriched for actives. A number with no mark means an inactive call.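 The calls were made as follows: active = percent inhibition above the average of all tested compounds plus 3 SD, set per screening campaign (cut at about 16% in these data); inactive = the rest.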

The experiment deals with Insulin-degrading enzyme (Homo sapiens) (UniProt P14735). In words: human IDE inhibitors in live cells, primary screen, fluorescence polarization, HEK cells, FAbetaB substrate (AID 434962).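 Also: IDE supplied by intact live HEK cells; FP after avidin binding of uncleaved biotin substrate so inhibition keeps polarization high; 0% = DMSO wells and 100% = 60 µM reference IDE inhibitor Ii1.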 The settings on record: FAbetaB cleavage, at 5.59 µM, hits give high values. (Polarisation of emitted light reports the rotation of a fluorescent probe.)
Chain of Insulin-degrading enzyme (Homo sapiens) (P14735 whole entry, looked up): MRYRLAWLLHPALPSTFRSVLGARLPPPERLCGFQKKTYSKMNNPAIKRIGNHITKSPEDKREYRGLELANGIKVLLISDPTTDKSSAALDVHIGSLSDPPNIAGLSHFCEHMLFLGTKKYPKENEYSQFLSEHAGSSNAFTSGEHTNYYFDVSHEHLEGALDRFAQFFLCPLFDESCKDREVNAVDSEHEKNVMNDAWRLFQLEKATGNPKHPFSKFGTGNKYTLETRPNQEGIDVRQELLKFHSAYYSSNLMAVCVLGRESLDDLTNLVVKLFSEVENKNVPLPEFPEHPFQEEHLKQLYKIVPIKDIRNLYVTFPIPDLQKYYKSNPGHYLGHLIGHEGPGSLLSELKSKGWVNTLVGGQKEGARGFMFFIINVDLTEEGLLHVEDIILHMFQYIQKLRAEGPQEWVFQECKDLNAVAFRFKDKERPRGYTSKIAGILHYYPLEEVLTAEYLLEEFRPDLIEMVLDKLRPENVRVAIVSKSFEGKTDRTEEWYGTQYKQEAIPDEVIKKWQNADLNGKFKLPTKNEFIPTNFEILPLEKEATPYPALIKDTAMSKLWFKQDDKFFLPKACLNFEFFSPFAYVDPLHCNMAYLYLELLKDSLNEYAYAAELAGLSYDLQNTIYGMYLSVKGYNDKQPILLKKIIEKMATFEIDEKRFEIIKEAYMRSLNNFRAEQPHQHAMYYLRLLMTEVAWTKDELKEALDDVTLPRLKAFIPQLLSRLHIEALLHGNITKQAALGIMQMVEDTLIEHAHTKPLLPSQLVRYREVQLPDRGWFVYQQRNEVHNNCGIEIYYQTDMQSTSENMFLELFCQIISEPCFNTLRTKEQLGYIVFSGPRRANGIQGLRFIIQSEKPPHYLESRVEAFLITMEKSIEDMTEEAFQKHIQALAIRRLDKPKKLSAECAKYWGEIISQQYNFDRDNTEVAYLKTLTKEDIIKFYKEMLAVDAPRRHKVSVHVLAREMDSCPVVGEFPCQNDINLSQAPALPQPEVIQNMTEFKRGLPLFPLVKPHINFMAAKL
Regarding `CCN(CCCNC(=O)c1ccc2c(c1)NC(=O)CN2C)c1cccc(C)c1`, the inhibition (commonly the change of the read-out against control, counted positive when it falls) was 2.85%.

For the molecule `Cc1ccc(NC(=S)NC(=O)c2ccc(-c3ccccc3)cc2)cc1`, the inhibition is 0.29%.

Take `O=C(NCCc1c[nH]c2ccccc12)C1CCN(Cc2ccc(Br)cc2)CC1`: the inhibition is -4.77%.

Regarding `CC(=O)NCCc1ccc(S(=O)(=O)N(C)C2CCS(=O)(=O)C2)cc1` (configuration not stated), the inhibition is -0.05%.

As to `Cc1ccnc(-n2sc3ccccc3c2=O)n1`, the inhibition is 57.8% (active).

As for `CCCCc1ccc(NC(=O)NCc2cccnc2)cc1`, the inhibition is 4.26%.

With `Cc1cccc(CSc2ccc(-c3cccs3)nn2)c1`, the inhibition is 4.68%.

Turning to `CCn1c(C)c(C)c2cc(C(=O)N3CCN(c4cccc(C)c4C)CC3)ccc21`, the inhibition is -0.11%.

Take `CCCN(CCC)S(=O)(=O)c1ccc(C(=O)N2CC3CCC(CC3)C2)cc1`: the inhibition is -1.85%.

On to `Cc1ccc(NC(=O)C2CCN(S(=O)(=O)c3ccc4c(c3)NC(=O)CO4)CC2)cc1C`, for which the inhibition was -0.04%.

In the case of `COc1ccc(N=C(C)c2sc3ccccc3c2O)cc1`, the inhibition is 41.2% (active).

Consider `CCOC(=O)Cn1c(=O)oc2cc(S(=O)(=O)N(C)Cc3ccco3)ccc21`, for which the inhibition was 3.15%.

On to `CCc1nc(SCC(=O)NNC(=O)c2ccc(C)cc2)c2ccccc2n1`, for which the inhibition is 0.32%.

Turning to `O=C(CCN1C(=O)COc2ccccc21)NCCCN1CCN(c2ccc(F)cc2)CC1`, the inhibition was -5.39%.

`CC(C)(C)C(=O)Nc1ccc(C(=O)N/N=C/c2ccccc2OC(=O)c2ccc(Cl)cc2Cl)cc1`: the inhibition was -0.07%.

On to `Cc1ccc(Br)c(NS(=O)(=O)c2cccc(C(=O)N3CCNC(=O)C3)c2)c1`, for which the inhibition is -0.69%.

Consider `CCOc1ccc(N(CC(=O)NCCOc2ccccc2OC)S(=O)(=O)c2ccccc2)cc1`, for which the inhibition was 4.02%.

As to `CN(C(=O)COC(=O)c1ccc(Br)o1)c1c(N)n(Cc2ccccc2)c(=O)[nH]c1=O`, the inhibition is 5.15%.

For `Cc1c(CN2CC[C@@H](N3CCN(c4ccccn4)CC3)[C@H](O)C2)[nH]c2ccc(F)cc12`, the inhibition was -1.68%.

As for `COc1cccc(OC)c1C(=O)Nc1sc2c(c1C(N)=O)CCCC2`, the inhibition is 0.41%.

Take `CCOc1ccc(NC(=O)c2ccc(NC(=O)C3CCCO3)cc2)cc1` (configuration not stated): the inhibition is 3.26%.

For `O=C(C1CCN(S(=O)(=O)Cc2ccccc2)CC1)N1CCCc2ccccc21`, the inhibition was 0.11%.

For `CCCCN(C(=O)CSCC(=O)Nc1ccc(OC)cc1)c1c(N)n(CCC)c(=O)[nH]c1=O`, the inhibition is -1.31%.

With `CC(NC(=O)C(C)(C)C)C(c1cccs1)N1CCN(Cc2ccccc2)CC1` (configuration not stated), the inhibition is -2.35%.

Take `CC(=O)N(C1=C(Cl)C(=O)c2ccccc2C1=O)c1ccc(C(=O)O)cc1`: the inhibition was 98.9% (active).

Turning to `Cc1c(C(=O)Nc2cccc(-c3nnc4n3CCCCC4)c2)oc2ccccc12`, the inhibition is 17.2% (active).

Take `O=C(/C=C/c1ccc2c(c1)OCCO2)c1ccc(O)cc1`: the inhibition was -0.89%.

In the case of `Cc1ccnc(N2CCCC(C(=O)NC3CC3)C2)n1` (configuration not stated), the inhibition is 1.69%.

With `CC(=O)Oc1cc2c(C(=O)NCCN3CCOCC3)c(C)oc2c2ccccc12`, the inhibition is -2.28%.

Take `O=C(c1cccc(Br)c1)N1CCN(C2=NS(=O)(=O)c3ccccc32)CC1`: the inhibition was -5.26%.

In the case of `N#C/C(=C/c1ccc(N2CCCCC2)o1)C(=O)NCCc1c[nH]c2ccccc12`, the inhibition is 151% (active).

As to `CCCn1c(N)c(C(=O)CSc2nc3ccccc3c(=O)n2-c2ccc(OC)cc2)c(=O)[nH]c1=O`, the inhibition is -10.9%.

As to `CC(C)(C)OC(=O)N[C@H](C(=O)OC(C)(C)C)c1ccc(Br)cc1`, the inhibition is 2.45%.

Consider `O=C(Nc1ccc(O)cc1)c1ccc(NC(=O)c2ccco2)cc1`, for which the inhibition was 3.06%.

As to `COc1ccc(N(C(=O)c2cccnc2)S(=O)(=O)c2ccc(OC)c(OC)c2)cc1`, the inhibition is -4.14%.

As for `COc1cc(C(=O)NCC(=O)N2CC=C(c3ccccc3)CC2)cc(OC)c1OC`, the inhibition is -2.8%.

`Oc1ccc(-c2onc3ccc(Cl)cc23)cc1`: the inhibition is 43.5% (active).

Consider `CCN1C(=S)N[C@@H](CCc2ccccc2)[C@H](C(=O)OC)[C@H]1C`, for which the inhibition was 0.06%.

As for `CC1=CC(C)(C)Nc2ccc(OC(=O)CN3C(=O)C4CCCCC4C3=O)cc21` (configuration not stated), the inhibition was 23.6% (active).

On to `O=C(CN1C(=O)C2C3CCC(C3)C2C1=O)Oc1ccc2ccccc2c1` (configuration not stated), for which the inhibition was -0.24%.

On to `COc1c(Br)cc2c(C)c(C(=O)N3CCOCC3)oc2c1Br`, for which the inhibition is 3.66%.

Regarding `Cc1cc2c(=O)n(C)c(SCC(=O)c3cc4ccccc4o3)nc2s1`, the inhibition is 1.59%.

Consider `COCCN(Cc1nc(-c2ccc(C(F)(F)F)cc2)no1)C(C)C`, for which the inhibition was 1.82%.

Take `CCOc1ccc(NC(=O)CN(C)CC(=O)Nc2cccc(Cl)c2C)cc1OCC`: the inhibition is 1.24%.

As for `Cc1ccccc1CSc1nnc(-c2ccccc2)c(=O)[nH]1`, the inhibition is 0.38%.

As for `CC(=O)Oc1cccc(C(=O)Nc2ccccc2NC(=O)c2cccc(OC(C)=O)c2)c1`, the inhibition was -2.81%.

For the molecule `CCOc1cc(/C=C(\C#N)c2nc(-c3cccs3)c(NC(C)=O)s2)ccc1O`, the inhibition was 11%.

In the case of `COc1ccc(NC(=O)C(C)SCc2ccccc2)cc1` (configuration not stated), the inhibition was -4.67%.

`C=CCC1=C/C(=C\c2c(N)n3nc(CC(=O)N4CCOCC4)sc3nc2=O)C=C(OC)C1=O`: the inhibition was 68.9% (active).

Regarding `CCN(CC)C(=O)C(=O)Nc1cccc(Br)c1`, the inhibition is 1.91%.

As for `C=CCN1C(=O)C2(OCCCO2)c2cccc(Cl)c21`, the inhibition is 1.02%.

As to `C[n+]1ccc(/C=C/c2c[nH]c3ccccc23)cc1`, the inhibition is 23.9% (active).

With `NC(=O)c1c(Nc2nc3c(F)cccc3s2)sc2c1CCCC2`, the inhibition was 24.3% (active).

Turning to `CN(c1ccccc1)c1ccc(/C=c2\s/c(=C(/C#N)C(=O)C(C)(C)C)n(Cc3ccco3)c2=O)cc1`, the inhibition was 31% (active).

In the case of `COc1ccc(-c2[nH]ncc2/C=N/NC(=O)c2cc(Br)ccc2O)c(OC)c1`, the inhibition was 1.62%.

Take `Cc1cc(C(=O)NCCc2ccc(Cl)cc2)c(C)o1`: the inhibition was -1.15%.

For the molecule `CC(=O)c1ccc(S(=O)(=O)Nc2ccc(-c3ccc4nncn4n3)cc2)cc1`, the inhibition is 2.89%.

On to `O=C(Nc1ccc(Cl)c(Cl)c1)N1CC=C(c2ccccc2)CC1`, for which the inhibition is 19.1% (active).

In the case of `CN1/C(=c2/s/c(=C3/C(=O)N(c4ccccc4)NC3=Nc3ccccc3)n(C)c2=O)C(C)(C)c2ccccc21`, the inhibition was 27% (active).

Turning to `COc1ccc(N2CCN(Cc3ccc(Br)s3)CC2)cc1`, the inhibition is -4.53%.

As for `CCC(C)N(C(=O)COC(=O)c1nc(Cl)ccc1Cl)C1CCS(=O)(=O)C1` (configuration not stated), the inhibition was 1.33%.

On to `COc1ccc(N2CCN(C(=O)/C(C#N)=C/c3ccccc3)CC2)cc1`, for which the inhibition is 17.7% (active).

As to `Nc1nc(Br)c2ccccc2c1-c1ccc(F)cc1`, the inhibition was -4.68%.

On to `O=C(Oc1ccc(Br)cc1)c1cccnc1`, for which the inhibition was 1.44%.

Turning to `CC[C@H]1OC(=O)[C@H](C)[C@@H](O[C@H]2C[C@@](C)(OC)[C@@H](O)[C@H](C)O2)[C@H](C)[C@@H](O[C@@H]2O[C@H](C)C[C@H](N(C)C)[C@H]2O)[C@](C)(O)C[C@@H](C)[C@@H]2N[C@@H](COCCOC)O[C@H]([C@H]2C)[C@]1(C)O`, the inhibition is -4.09%.

As to `Cc1cc(Cl)ccc1OCCCC(=O)NCc1ccncc1`, the inhibition was 22.1% (active).

Consider `CCc1ccc(CNC(=O)C2CC(=O)N(CCc3ccc(C)cc3)C2)cc1` (configuration not stated), for which the inhibition was -4.43%.

As to `O=C(Nc1ccc(Sc2ccc(Br)cc2)cc1)c1ccco1`, the inhibition was 17.8% (active).

For `CCOC(=O)/C(C#N)=C/c1ccc(N2CCN(Cc3ccccc3)CC2)cc1`, the inhibition was 3.39%.

As for `O=C(NNC(=O)c1ccc(-c2ccccc2)cc1)Nc1ccccc1`, the inhibition was 2.17%.

As for `Cc1cccc(-n2c(Cc3cc(=O)[nH]c(=O)[nH]3)nnc2SC(C)C)c1`, the inhibition was 6.03%.

As to `CCc1ccc(N(C(=O)c2csnn2)C(C(=O)NC2CCCCC2)c2ccncc2)cc1` (configuration not stated), the inhibition was 3.98%.

As for `COc1cccc(CNC(=O)C2CCCN(c3ncnc4c3nc3n4CCCCC3)C2)c1` (configuration not stated), the inhibition was 8.69%.

As for `Cc1csc(=O)n1CCC(=O)OCC(=O)NNC(=O)c1ccc(Br)cc1`, the inhibition was -2.19%.

With `COC(=O)c1sccc1-n1cccc1C(=O)C(=O)N1CCCCC1`, the inhibition is -0.4%.

For `O=C(NCCC1CCCCN1S(=O)(=O)c1ccccc1)C(=O)NCC1CCCO1` (configuration not stated), the inhibition was 3.94%.

Consider `CNC[C@H]1Oc2c(NC(=O)C3CCCCC3)cccc2C(=O)N([C@H](C)CO)C[C@@H]1C`, for which the inhibition was 8.42%.

In the case of `O=C1Nc2ccccc2/C1=C/c1ccnc2ccccc12`, the inhibition was 6.65%.

For `Cn1cccc1C(=O)NNC(=O)COc1ccc(Br)cc1`, the inhibition is 2.25%.

Take `CCOc1cc2c(Cl)ncnc2c(OCC)c1OCC`: the inhibition was 17.1% (active).

For the molecule `Cc1nn(C)cc1C(=O)c1ccccc1`, the inhibition was 16.3% (active).

For the molecule `CC(=O)Nc1ccc(/C=C/C(=O)c2ccccc2)cc1`, the inhibition is 1.53%.

`COCc1[nH][nH]c(=O)c1C=Nc1ccc(F)cc1F`: the inhibition is 1.29%.

As for `Cc1ccccc1CN(c1ccc(C(=O)NCC2CCCO2)cc1)S(C)(=O)=O` (configuration not stated), the inhibition is 10.1%.

On to `CNC(=O)c1ccsc1NC(=O)c1ccc(S(=O)(=O)N2CCOCC2)cc1`, for which the inhibition was 6.05%.

Regarding `COc1ccc(-c2onc3ccc(C(C)=O)cc23)cc1`, the inhibition is -1.49%.

Consider `CCCOC(=O)Cc1c(O)c2ccccc2[nH]c1=O`, for which the inhibition was 1.56%.

For the molecule `CCC(=C/c1sc2ccc3ccccc3c2[n+]1C)/C=C1\Sc2ccc3ccccc3c2N1C`, the inhibition was 50.5% (active).

`COc1ccccc1N(C)S(=O)(=O)c1ccc(C(=O)NC2CCCCCC2)cc1`: the inhibition is -1.04%.

Consider `CC1(C)Cc2cccc(OCC(N)=O)c2O1`, for which the inhibition is -2.75%.

For `CC(=O)CC(CC(=O)NC1CCCCC1)c1ccccc1` (configuration not stated), the inhibition was -6.38%.

As to `CCN(CC(=O)NCc1ccc(F)cc1)S(=O)(=O)c1ccc(Cl)s1`, the inhibition is 7.4%.
